Laboratory results: PubChem BioAssay (NCATS)
Records with an inconclusive call do not appear. Activity calls are given as the source filed them. Calls come from the whole dose curve; as a rule, active = well fitted cell-killing curve with a large enough effect; inconclusive = small, poorly fitted or top-dose-only effect, or effect the other way; inactive = no such curve, though single readings can be large or run the other way.

How the values were obtained:
[1] = Quantitative High-Throughput drug screen in 47 multiple myeloma cell lines against the NCATS MIPE library collection: XG1_PLB cell viability assay (AID 1919866); details: CellTiter-Glo ATP, 48 h; series mostly up to 45.8 µM; note: nearly all actives have a fitted effect of over 35% in size
How it was run: (§1)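 500 cells/well; MIPE 4.0 drugs pin-transferred; 48 h, 37C, 5% CO2. CellTiter-Glo, 5 min RT, luminescence. Controls: DMSO 100%, media 0%.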

[2] = Quantitative High-Throughput drug screen in 47 multiple myeloma cell lines against the NCATS MIPE library collection: VP6_DJ cell viability assay (AID 1919867); details: ATP luminescence, 48 h; series mostly up to 45.8 µM; note: nearly all actives have a fitted effect of over 40% in size
How it was run: as §1

[3] = Quantitative High-Throughput drug screen in 47 multiple myeloma cell lines against the NCATS MIPE library collection: UTMC2_PLB cell viability assay (AID 1919868); details: CellTiter-Glo ATP luminescence, 48 h; viability (% of DMSO control): at 45.8 µM (top of the series); note: nearly all actives have a fitted effect of over 55% in size
How it was run: as §1

[4] = Quantitative High-Throughput drug screen in 47 multiple myeloma cell lines against the NCATS MIPE library collection: PE2_PLB cell viability assay (AID 1919869); details: PE2_PLB myeloma cells viability, ATP luminescence, 48 h; series mostly up to 45.8 µM; note: nearly all actives have a fitted effect of over 35% in size
How it was run: as §1

[5] = Quantitative High-Throughput drug screen in 47 multiple myeloma cell lines against the NCATS MIPE library collection: PCM6_Riken cell viability assay (AID 1919870); details: CellTiter-Glo ATP, 48 h; series mostly up to 45.8 µM; note: nearly all actives have a fitted effect of over 30% in size
How it was run: as §1

[6] = Quantitative High-Throughput drug screen in 47 multiple myeloma cell lines against the NCATS MIPE library collection: RPMI8226_ATCC cell viability assay (AID 1919871); details: RPMI8226 myeloma viability, CellTiter-Glo ATP luminescence, 48 h; series mostly up to 45.8 µM; note: nearly all actives have a fitted effect of over 30% in size
How it was run: as §1

[7] = Quantitative High-Throughput drug screen in 47 multiple myeloma cell lines against the NCATS MIPE library collection: OPM2_DSMZ cell viability assay (AID 1919872); details: OPM2 myeloma viability, CellTiter-Glo ATP luminescence, 48 h; series mostly up to 45.8 µM; note: nearly all actives have a fitted effect of over 30% in size
How it was run: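 CellTiter-Glo luminescence (ATP) after 48 h compound exposure, 37C/5% CO2; 500 cells/well; MIPE 4.0 approved/investigational drugs pinned in; DMSO = 100%, media only = 0% viability.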

[8] = Quantitative High-Throughput drug screen in 47 multiple myeloma cell lines against the NCATS MIPE library collection: KMS11_JCRBsus cell viability assay (AID 1919873); details: KMS11 myeloma viability, CellTiter-Glo ATP luminescence, 48 h; series mostly up to 45.8 µM; note: nearly all actives have a fitted effect of over 50% in size
How it was run: as §1

[9] = Quantitative High-Throughput drug screen in 47 multiple myeloma cell lines against the NCATS MIPE library collection: KMS28BM_JCRB cell viability assay (AID 1919874); details: CellTiter-Glo ATP, 48 h; series mostly up to 45.8 µM; note: nearly all actives have a fitted effect of over 35% in size
How it was run: as §1

[10] = Quantitative High-Throughput drug screen in 47 multiple myeloma cell lines against the NCATS MIPE library collection: XG6_PLB cell viability assay (AID 1919865); details: XG6 myeloma viability, CellTiter-Glo ATP luminescence, 48 h; series mostly up to 45.8 µM; note: nearly all actives have a fitted effect of over 40% in size
How it was run: as §1

Measured: Potency
Potency is the fitted concentration of half-maximal effect.

COC(=O)Nc1ccc(-c2nc(N3CCOCC3)c3cnn(C4CCN(C(=O)OC)CC4)c3n2)cc1
active: [1] 0.296 µM | [2] 0.148 µM | [3] 0.059 µM | [4] 0.332 µM | [5] 1.87 µM | [6] 0.332 µM | [7] 2.35 µM | [8] 0.166 µM | [9] 0.59 µM

CCOC(=O)c1c(CSc2ccccc2)n(C)c2cc(Br)c(O)c(CN(C)C)c12
active: [10] 14.8 µM | [5] 16.6 µM | [6] 11.8 µM | [8] 18.7 µM | [9] 14.8 µM

CCCCCCCCCCCCCCCC(=O)O[C@H]1[C@@H](O)[C@@H](O)[C@@H]([C@H](NC(=O)[C@@H]2C[C@@H](CCC)CN2C)[C@H](C)Cl)O[C@@H]1SC
inactive: [1] | [2] | [5] | [7] | [8]
active: [4] 10.5 µM

CN[C@@H](C)[C@H]1[C@H](O)C[C@@]2(C)[C@@H]3CC[C@H]4C(C)(C)[C@@H](NC)CC[C@@]45C[C@@]35CC[C@]12C
active: [10] 23.5 µM
inactive: [4] | [6] | [7] | [9]

CN1c2ccccc2C(=O)N2CCc3c([nH]c4ccccc34)C21 (stereo not given)
inactive: [6] | [7]
active: [10] 14.8 µM | [8] 2.96 µM | [9] 3.32 µM

Cc1ccc2c(c1)c1c(n2CCc2ccc(C)nc2)CCN(C)C1
active: [10] 16.6 µM
inactive: [4] | [5] | [8] | [9]

C[C@@H](NC(=O)c1ncnc(N)c1Cl)c1ncc(C(=O)Nc2cc(C(F)(F)F)c(Cl)cn2)s1
active: [1] 10.5 µM | [2] 20.9 µM | [7] 9.35 µM

NCC1CCC(C(=O)O)CC1 (stereo not given)
not listed: [1] | [2] | [3]
inactive: all other assays above

CCCCC(C)(C)[C@H](O)C=C[C@H]1[C@H](O)CC(=O)[C@H]1CC=CCCCC(=O)O
active: [10] 23.5 µM | [5] 26.4 µM | [6] 8.33 µM

NS(=O)(=O)c1cc(Cl)c(Cl)c(S(N)(=O)=O)c1
inactive: [1] | [2] | [4] | [5] | [6] | [7]

CN1CC(=O)N2C(Cc3c([nH]c4ccccc34)[C@H]2c2ccc3c(c2)OCO3)C1=O (stereo not given in full)
inactive: [1] | [2] | [4] | [7] | [8] | [9]

CCCCC[C@H](O)C=C[C@H]1[C@H](O)CC(=O)[C@H]1CC=CCCCC(=O)O
active: [10] 20.9 µM | [4] 23.5 µM
inactive: [3] | [7] | [9]

CC(C)CN(C[C@H](O)[C@H](Cc1ccccc1)NC(=O)O[C@H]1CCOC1)S(=O)(=O)c1ccc(N)cc1
inactive: [6]
active: [1] 20.9 µM | [2] 20.9 µM | [5] 13.2 µM | [7] 18.7 µM

Cc1cc2nc3c(=O)[nH]c(=O)nc-3n(CC(O)C(O)C(O)CO)c2cc1C (stereo not given)
active: [10] 7.43 µM | [9] 5.9 µM
inactive: [3] | [4] | [7] | [8]

CS(=O)(=O)c1ccc(C2=C(c3ccccc3)C(=O)OC2)cc1
not listed: [1] | [2] | [4]
inactive: all other assays above

COc1cc(N2CCN(C)CC2)ccc1Nc1nc(N)c(C(=O)c2c(Cl)cccc2Cl)s1
active: [1] 23.5 µM | [8] 18.7 µM

OC[C@H]1O[C@@H](Oc2ccc(O)cc2)[C@H](O)[C@@H](O)[C@H]1O
active: [2] 7.43 µM | [3] 9.35 µM
inactive: [5] | [7] | [9]

CCNC(=O)[C@H]1O[C@@H](n2cnc3c(N)nc(NCCc4ccc(CCC(=O)O)cc4)nc32)[C@H](O)[C@H]1O
inactive: [1] | [6] | [8]
active: [4] 0.0469 µM

CN(C)c1nc(Cc2ccc(NC(=O)c3ccc(C(F)(F)F)cc3)cc2)nc(N(C)C)c1CC(=O)O
active: [6] 6.62 µM
inactive: [1] | [4] | [8]

COc1cc([C@@H]2c3cc4c(cc3[C@@H](O[C@@H]3O[C@@H]5CO[C@@H](C)O[C@@H]5[C@H](O)[C@@H]3O)[C@H]3COC(=O)[C@H]23)OCO4)cc(OC)c1O
active: [3] 0.418 µM | [4] 1.18 µM

CCC[C@@H](NC(=O)[C@@H]1[C@H]2CCC[C@@H]2CN1C(=O)[C@@H](NC(=O)[C@@H](NC(=O)c1cnccn1)C1CCCCC1)C(C)(C)C)C(=O)C(=O)NC1CC1
active: [1] 14.8 µM | [6] 16.6 µM | [9] 18.7 µM
inactive: [3]

CN(C)S(=O)(=O)c1ccc2c(c1)C(=Cc1cc3c([nH]1)CCCC3)C(=O)N2
active: [2] 2.64 µM | [3] 3.32 µM | [4] 3.72 µM | [6] 7.43 µM

O=C(O)C1=NC(C(=O)O)CC(C=CN2c3cc(O)c(OC4OC(CO)C(O)C(O)C4O)cc3CC2C(=O)O)=C1 (stereo not given)
inactive: [1] | [4] | [6]

COc1ccc2c(c1)c(C1=C(c3c[nH]c4ccccc34)C(=O)NC1=O)cn2CCCN(C)C
active: [2] 20.9 µM | [5] 23.5 µM | [8] 23.5 µM

Nc1ccn([C@@H]2O[C@H](CO)[C@@H](O)[C@H]2O)c(=O)n1
active: [3] 0.001 µM
not listed: [2] | [9] | [10]
inactive: all other assays above

Cc1nc(C(=O)NCC(=O)O)c(O)c2ccc(Oc3ccccc3)cc12
inactive: [3] | [4] | [6] | [7] | [8] | [9]

C[C@@H]1CCO[C@H]2Cn3cc(C(=O)NCc4ccc(F)cc4F)c(=O)c(O)c3C(=O)N12
inactive: [7]
active: [1] 26.4 µM | [5] 23.5 µM | [8] 18.7 µM | [9] 16.6 µM

CN1N=C(N)c2cn([C@@H]3O[C@H](COP(=O)(O)O)[C@@H](O)[C@@H]3O)c3ncnc1c23
active: [3] 0.0235 µM | [4] 0.059 µM | [5] 1.05 µM | [6] 0.105 µM | [9] 23.5 µM

CCCCC(F)(F)[C@@]1(O)CC[C@H]2[C@H](CC(=O)[C@@H]2CCCCCCC(=O)O)O1
inactive: [1] | [4] | [5] | [7] | [8] | [9]

C[C@H]1COC2=C1C(=O)C(=O)c1c2ccc2c1CCCC2(C)C
active: [2] 16.6 µM | [3] 9.35 µM | [4] 26.4 µM
inactive: [9]

CN(C)CCN(Cc1ccc(Cl)cc1)c1ccccn1
active: [2] 20.9 µM | [3] 16.6 µM | [9] 14.8 µM
inactive: [6] | [7] | [8]

CC(C)c1onc(-c2c(Cl)cccc2Cl)c1COc1ccc(C=Cc2cccc(C(=O)O)c2)c(Cl)c1
inactive: [1] | [4] | [6] | [7] | [8] | [9]

Cc1nc2c([nH]1)CCN(C(=O)c1ccc(NC(=O)c3ccccc3-c3ccccc3)cc1)c1ccccc1-2
inactive: [1] | [7]

CON(C)C(=O)N1N=C(c2cc(F)ccc2F)S[C@]1(CCCN)c1ccccc1
inactive: [1] | [3] | [4]

COc1nccc(-c2c(-c3ccc(F)cc3)ncn2C2CCNCC2)n1
active: [1] 14.8 µM | [2] 1.18 µM | [9] 0.469 µM
inactive: [7]

C[C@H](CCC(=O)O)[C@H]1CC[C@H]2[C@H]3[C@@H](CC[C@]12C)[C@@]1(C)CC[C@@H](O)C[C@H]1C[C@@H]3O
inactive: [3] | [4] | [8]
active: [2] 20.9 µM | [7] 6.62 µM

CNc1nc(Nc2ccc(C(=O)N3CCOCC3)cc2OC)ncc1Cl
inactive: [7] | [8]
active: [1] 16.6 µM | [5] 16.6 µM

Cc1cc2c(cc1C1(c3ccc(C(=O)O)cn3)CC1)C(C)(C)CCC2(C)C
active: [4] 26.4 µM
inactive: [1] | [8]
